# Results taken from ChEMBL document CHEMBL3988442, “University of Dundee, Small-Polar-MMV Screening Library” (2021).
# Out of some 69,000 compounds screened, about 1,000 (1.4%) showed an effect of 50% or more. Many of the other results were omitted from the sample, so strong results are more common in it than they were.
# Tested on: Leishmania donovani
# Experiment: Leishmania intramacrophage assay
# Format: functional, organism-based
# Design: scale not given: in the data most compounds retested in dose-response had high values
compound,measurement,setting,value
Cc1cc(Cc2ccc(F)cc2)cc(C2CCCNC2)n1 (configuration not stated),Percent Effect,"30.3 µM, […]",22.51%
Cc1cc(Cc2ccccc2)cc(C2CCCNC2)n1 (configuration not stated),Percent Effect,"30.3 µM, […]",19.14%
Cc1cccc(Cc2cc(C)nc(C3CCCNC3)c2)c1 (configuration not stated),Percent Effect,"30.3 µM, […]",59.44%
Cc1cc(Cc2ccccc2F)cc(C2CCCNC2)n1 (configuration not stated),Percent Effect,"30.3 µM, […]",9.469%
CC(O)CCN(C)C(=O)Nc1ccc(Br)cc1 (configuration not stated),Percent Effect,"30.3 µM, […]",-0.06572%
Cc1ccc(CNC(=O)CN2CCCC(Cn3cncn3)C2)cc1 (configuration not stated),Percent Effect,30 µM,15.14%
Nc1nc(N2CCCCCC2)ncc1C(=O)NCc1ccc(F)c(Cl)c1,Percent Effect,"30.3 µM, […]",1.039%
CC(CO)CSc1ncnc2[nH]ncc12 (configuration not stated),Percent Effect,"30.3 µM, […]",-17.01%
O=C(O)C(F)(F)F.O=C(O)C(F)(F)F.O=C1COC2(CCN(Cc3cccnc3)CC2)CN1,Percent Effect,"30.3 µM, […]",22.41%
Cc1nc2c(c(NC(C)C)n1)CCN(C1CCOCC1)CC2.O=C(O)C(F)(F)F,Percent Effect,"30.3 µM, […]",14.91%
CC(C)Nc1nc2c(c(NC3CC3)n1)CCN(C1CCOCC1)CC2,Percent Effect,"30.3 µM, […]",70.3%
CC(C)Nc1nc2c(c(NC3CC3)n1)CCN(C(=O)C1CCOC1)CC2 (configuration not stated),Percent Effect,"30.3 µM, […]",26.08%
CC(C)N(CCO)C(=O)C1CCC(=O)N(CCc2cccc(F)c2)C1 (configuration not stated),Percent Effect,"30.3 µM, […]",21.22%
OCC1(Cc2ccc(Cl)cc2)CCN(Cc2cccnc2)CC1,Percent Effect,"30.3 µM, […]",13.26%
Cc1n[nH]c(C)c1NC(=O)Nc1cccnc1N1CCCC1,Percent Effect,"30.3 µM, […]",-22.16%
CSc1ccc2cc(CN(C)CCO)c(=O)[nH]c2c1,Percent Effect,"30.3 µM, […]",10.15%
CNCc1cn(C2CCN(CCC(C)c3ccccc3)CC2)nn1 (configuration not stated),Percent Effect,"30.3 µM, […]",69.72%
CC(CCN1CCC(n2cc(CCO)nn2)CC1)c1ccccc1 (configuration not stated),Percent Effect,"30.3 µM, […]",17.91%
COCc1cn(C2CCN(CCC(C)c3ccccc3)CC2)nn1 (configuration not stated),Percent Effect,"30.3 µM, […]",15.55%
Cc1noc(C)c1CCCNC(=O)C1CCCN(C(=O)C2CC2)C1 (configuration not stated),Percent Effect,"30.3 µM, […]",17.01%
CCSc1cc(C(=O)NCc2ccc(C(=O)NC)cc2)ccn1,Percent Effect,"30.3 µM, […]",-0.2287%
CCSc1cc(C(=O)NCCNC(=O)Cc2ccccc2)ccn1,Percent Effect,"30.3 µM, […]",42.53%
CCSc1cc(C(=O)NCc2ccccc2O)ccn1,Percent Effect,"30 µM, 30.03 µM",52.62%
CNc1nc(N2C[C@H](NC(=O)CCOC)[C@@H](C3CC3)C2)nc2c1CCC2,Percent Effect,"30.3 µM, […]",20.37%
COCCC(=O)N[C@H]1CN(c2nc(C)c3c(n2)CCCC3)C[C@@H]1C1CC1,Percent Effect,"30.3 µM, […]",-3.355%
CNCC(=O)N[C@H]1CN(c2nc(C)c3c(n2)CCCC3)C[C@@H]1C1CC1,Percent Effect,"30.3 µM, […]",61.72%
Cc1ccc(CN(C)C(=O)c2cnsn2)cc1,Percent Effect,"30.3 µM, […]",19.42%
CCn1nc(CC(C)C)cc1C(=O)N1CC(c2ccncc2)C1,Percent Effect,"30.3 µM, […]",24.78%
CCC(C(=O)NCc1nc(C)cc(C(F)(F)F)n1)n1cccn1 (configuration not stated),Percent Effect,"30.3 µM, […]",13.87%
CCOCC(=O)NCCc1nc(C)cc(C(F)(F)F)n1,Percent Effect,"30.3 µM, […]",-29.08%
CCC(C(=O)NCCc1nc(C)cc(C(F)(F)F)n1)n1cccn1 (configuration not stated),Percent Effect,"30.3 µM, […]",69.8%
O=C(CC1NC(N2CCc3ccccc3C2)=NC1=O)Nc1ccccc1 (configuration not stated),Percent Effect,"30.3 µM, […]",4.892%
COCCC(=O)N1CCN(CC(C)C)c2nc(C)ccc2C1.O=C(O)C(F)(F)F,Percent Effect,"30.3 µM, […]",8.451%
CC1(NC(=O)Cc2cccs2)CCS(=O)(=O)C1 (configuration not stated),Percent Effect,"30.3 µM, […]",19.51%
CC(C)Cn1nc2ccc(S(=O)(=O)N3CCC(C)CC3)cn2c1=O,Percent Effect,"30.3 µM, […]",58.76%
CCn1nc2ccc(S(=O)(=O)N3CCSCC3)cn2c1=O,Percent Effect,"30.3 µM, […]",8.958%
CC(C)CCn1nc2ccc(S(=O)(=O)N3CCOCC3)cn2c1=O,Percent Effect,"30.3 µM, […]",-38.47%
CCN(C)S(=O)(=O)N(Cc1cscn1)c1ccccc1,Percent Effect,"30.3 µM, […]",-18.14%
Cc1nc(C2CCCN2CCCS(N)(=O)=O)no1 (configuration not stated),Percent Effect,30 µM,6.42%
Cn1cccc1-c1cc(C(=O)NCCCc2csc(N)n2)[nH]n1,Percent Effect,"30.3 µM, […]",54.27%
Cc1ccc(-c2cc(C(=O)NCCCc3csc(N)n3)[nH]n2)o1,Percent Effect,"30.3 µM, […]",-46.01%
Cc1ccc(-c2cc(C(=O)NCCCc3csc(N)n3)[nH]n2)s1,Percent Effect,"30.3 µM, […]",19.81%
Cc1ccc(N2CC[C@@H]3O[C@@H](COCc4cccnc4)CC[C@@H]32)nn1.O=C(O)C(F)(F)F.O=C(O)C(F)(F)F,Percent Effect,"30.3 µM, […]",-9.892%
CCN1CC2(CCNCC2)COc2ccccc2S1(=O)=O.O=C(O)C(F)(F)F,Percent Effect,"30 µM, 30.03 µM",13.53%
O=C(c1ccn(COc2ccc(F)cc2)n1)N1CCCC1,Percent Effect,"30.3 µM, […]",0.02157%
O=C(c1ccn(COc2ccc(F)cc2)n1)N1CCCCCC1,Percent Effect,"30.3 µM, […]",-66.53%
CC(C)c1ccc(OCn2ccc(C(=O)N3CCCC3)n2)cc1,Percent Effect,"30 µM, 30.03 µM",59.3%
Cc1nsc(C(=O)NCCc2ccc(Cl)cc2)n1,Percent Effect,"30.3 µM, […]",25.28%
CN(C)c1nc(NCCCN2CCc3ccccc32)ncc1F,Percent Effect,"30.3 µM, […]",50.82%
Cc1ccnc(NCCCN2CCc3ccccc32)n1,Percent Effect,"30.3 µM, […]",20.07%
Cc1cnc(NCCCN2CCc3ccccc32)nc1,Percent Effect,"30.3 µM, […]",21.16%
CNC(=O)c1cccc(NC(=O)CN2CCN(S(C)(=O)=O)CC2)c1,Percent Effect,"30 µM, 30.03 µM",9.767%
